Source: PubChem BioAssay
Hits are enriched below; roughly 18% of the tested compounds scored in any of these assays.
TDP1 cell noCPT = qHTS for Inhibitors of human tyrosyl-DNA phosphodiesterase 1 (TDP1): qHTS in cells in absence of CPT; DT40 Tdp1-/- hTDP1 cells, no CPT, ATP luminescence, 48 h; Potency, µM (doses to about 46.2 µM), for inactives: at the highest dose activity change, negative = growth inhibition, usual class: inhibitors; actives 15% (n = 420,000); AID 686978, 2013; further: potency means the concentration at half of the fitted maximal effect; nearly all actives have a fitted effect of over 55% in size
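Compound effects on proliferation are scored in DT40 Tdp1-/-;hTDP1 cells in the absence of CPT. ATP levels (CellTiter-Glo luminescence) are recorded after a ≥48 hr, 37 °C incubation.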
IL1B secr inh = inhibitors of inflammasome signaling (IL-1 beta secretion); actives 4.7% (n = 360,000); AID 743279; activity change, % at 57.5 µM; THP-1 LPS/ATP IL-1B secretion, AlphaLISA, 16 h; active compounds read low; in the data active means activity change below about -50%; inconclusive means mostly about -30% to -49%
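THP-1 cells pretreated 1 hr with compounds (up to 57.5 uM final), then stimulated with LPS (250 ng/mL final) plus ATP (1.25 mM final); secreted IL-1B measured by AlphaLISA after 16 hr, decreased signal indicating inhibition.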
RORg inh = ROR gamma (mouse) transcription inhibition | Drosophila S2 Gal4-RORgamma UAS-luciferase reporter, 20 h | Potency, µM (top dose mostly 53.6 µM), for inactives: at the highest dose activity change, negative = inhibition, usual class: inhibitors | actives 5.4% (n = 310,000) | AID 2551; further: potency means the concentration at half of the fitted maximal effect; nearly all actives have a fitted effect of over 60% in size
Target sequence (P51450 whole entry, looked up, the tested form may be a part): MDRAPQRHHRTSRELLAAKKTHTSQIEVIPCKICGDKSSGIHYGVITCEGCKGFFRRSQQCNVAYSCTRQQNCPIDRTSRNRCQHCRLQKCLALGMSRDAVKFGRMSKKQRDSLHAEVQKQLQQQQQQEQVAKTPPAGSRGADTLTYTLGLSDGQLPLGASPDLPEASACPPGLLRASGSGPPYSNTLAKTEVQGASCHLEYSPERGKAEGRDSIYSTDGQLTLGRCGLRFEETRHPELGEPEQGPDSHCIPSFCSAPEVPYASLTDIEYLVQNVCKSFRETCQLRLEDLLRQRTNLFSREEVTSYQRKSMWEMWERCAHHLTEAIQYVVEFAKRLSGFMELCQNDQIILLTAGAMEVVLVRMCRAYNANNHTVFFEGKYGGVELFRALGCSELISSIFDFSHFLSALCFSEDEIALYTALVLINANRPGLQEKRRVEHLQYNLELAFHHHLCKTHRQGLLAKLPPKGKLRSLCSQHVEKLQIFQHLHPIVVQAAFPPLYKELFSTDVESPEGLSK
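ROR gamma transcriptional activity was tracked as Gal4-UAS luciferase output in stably transfected Drosophila Schneider cells, with compound added 1 hr before 700 uM copper sulfate induction and a 20 hr ambient-temperature incubation.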
DT40 TDP1 CPT = DT40-hTDP1 cell growth loss with CPT; Potency, µM (top dose mostly 46.2 µM), for inactives: at the top dose activity change, negative = growth inhibition, most hits filed as inhibitors; actives 12% (n = 420,000); chicken DT40 Tdp1-/-;hTDP1 cells + 20 nM CPT, ATP luminescence, 48 h; further: potency means the concentration at half of the fitted maximal effect; nearly all actives have a fitted effect of over 55% in size
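Chicken DT40 Tdp1-/- cells stably complemented with human TDP1 were seeded at 400 cells/well in medium containing 20 nM camptothecin, exposed to pin-transferred compounds, and grown at 37 °C for at least 48 hr. Viability was read as ATP luminescence.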
LDHA inh = LDHA (human) enzyme inhibition; purified LDHA, NADH/diaphorase-resazurin fluorescence; active compounds read low; activity change, % (values are at about 110 or 230 µM); actives 0.15% (n = 480,000); AID 1347041; in the data active means activity change below about -30%; inconclusive means mostly about -25% to -30%;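 further: plate controls were DMSO wells for no effect and wells without enzyme for full effect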
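Human LDH5 at 2 nM final in Tris HCl pH 7.4 with 0.06 mM NADH and 0.2 mM pyruvate, reacted 5 minutes at room temperature. Remaining NADH coupled via diaphorase/resazurin; resorufin fluorescence read at 0 and 20 minutes, normalized to enzyme-free and DMSO wells.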
Gal4-VP16 FLuc = Gal4-VP16 reporter inhibition counter-screen; Drosophila S2 Gal4-VP16 UAS-luciferase, luminescence, 20 h; Potency, µM (top dose mostly 53.6 µM), inactives show at the highest dose activity, negative = inhibition, most hits filed as inhibitors; actives 3.5% (n = 310,000); AID 2546;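 further: Gal4-VP16 expression switched on by copper sulfate through the metallothionein promoter; potency means the concentration at half of the fitted maximal effect; nearly all actives have a fitted effect of over 50% in size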
* = called active by the depositor; u = inconclusive; x = no result shown; [ ] = dose if it differs, or a comment. Unless noted, the call rests on the fitted dose curve; in most records, active means well fitted curve in the direction sought with a large enough effect; inconclusive means small, poorly fitted or top-dose-only effect, or another doubt; inactive means no such curve, though single readings can be large; an effect the other way counts as inactive or inconclusive. Unless noted, on the % scale 0 is the no-effect control and ±100 the full control effect.

SMILES	TDP1 cell noCPT	IL1B secr inh	RORg inh	DT40 TDP1 CPT	LDHA inh	Gal4-VP16 FLuc
COc1ccc(CNc2nccn(-c3ccc(C(C)C)cc3)c2=O)cc1OC	x	x	x	x	3	x
CC(C)CNC(=S)N1CCC(C(=O)c2ccc(Cl)cc2)CC1	u	-21	x	10µM*	1	x
OCC1CCCN(c2nc(CN3CCCCC3)nc3scc(-c4ccccc4)c23)C1 (stereo unspecified)	u	-6	-25%	15µM*	-2	0%
COc1ccc(N(Cc2cc3cccc(C)c3[nH]c2=O)S(=O)(=O)c2ccc(Cl)cc2)cc1	23µM*	4	-3%	u	-5	-2%
N#C/C(=C(/O)COC(=O)c1ccc(O)cc1)c1nc2ccccc2[nH]1	-9%	25	12%	-17%	-1	2%
CCOC(=O)C(CC)Sc1nnc(CSc2ncccn2)n1-c1ccccc1 (stereo unspecified)	x	x	x	x	9	x
CCN(C(=O)CSc1nc2ccccc2n1CC(=O)Nc1ccc(F)cc1F)c1ccccc1	15µM*	x	x	23µM*	-8	x
CN(C)CCCNC(=O)C[C@H]1C[C@H](C(=O)N2CCOCC2)[C@@]2(CCC3CCCC3)c3[nH]c4cc(-c5ccco5)ccc4c3CCN2C1=O	u	0	x	23µM*	2	x
Cc1cccc(/C=N/NC(=O)c2cccc(NC(=O)c3ccccc3)c2)n1	-13%	32	-17%	-1%	-2	-4%
CC1(C(=O)Nc2ccc3[nH]ncc3c2)CCN1C(=O)CC(c1ccccc1)c1ccccc1 (stereo unspecified)	u	-15	x	u	2	x
CC(=O)N1CCN(C(=O)CSc2nnc(Nc3ccc(C)cc3C)s2)CC1	x	x	x	x	-2	x
COc1ccc(C(=O)NCC(c2cccs2)N2CCOCC2)cc1OC (stereo unspecified)	19%	18	x	6%	-4	x
COc1cc(OC)c(/C=C/c2cc[n+](C)c3ccccc23)c(OC)c1	0.45µM*	x	x	0.5µM*	-19	x
CCCCc1ccc(-c2ccc(C3CCC(CC)CC3)cc2)nc1 (stereo unspecified)	x	x	x	x	-2	x
Cc1c(C(=O)NCC2CCCO2)sc2nc(-c3ccc(F)cc3)cn12 (stereo unspecified)	u	-27	u	15µM*	-10	2%
NC(N)=N/N=C/c1cccc(Cl)c1Cl	u	-101*	3%	u	3	-4%
CC(=O)Nc1nonc1-c1nnc(SCc2ccc(F)cc2Cl)n1C	15µM*	x	x	u	5	x
COc1ccc(/C=C/C(=O)OCC(=O)Nc2cc3oc4ccccc4c3cc2OC)cc1	x	x	-4%	x	x	-4%
Nc1c(C(=O)NCc2ccccc2)sc2nc(N3CCOCC3)c3c(c12)CCCC3	21µM*	62	5%	u	-3	-4%
COc1ccc(CCNC(=O)c2ccc(Cl)cc2Cl)cc1	-11%	-27	15%	u	-3	-24%
Cc1ccc(NC(=O)c2sc3ncn(CC(=O)N4CCN(c5ccccn5)CC4)c(=O)c3c2C)cc1F	-17%	34	-3%	u	-1	-6%
COc1ccc(CNC(=O)C2CCN(C(=O)[C@@H]3Cc4ccccc4CN3)CC2)cc1	u	-15	5%	16µM*	0	-9%
N=c1n(CCN2CCCCC2)c2ccccc2n1CC(O)COc1ccccc1 (stereo unspecified)	15µM*	-56*	26%	18µM*	-1	-5%
Cn1c(=O)c2c(-c3ccccc3)n(-c3cc(C(=O)O)ccc3O)cc2n(C)c1=O	5%	8	x	-15%	0	x
COc1ccc(/C=N/NC(=O)c2cccc([N+](=O)[O-])c2)cc1OC(=O)c1ccc(C)cc1	u	26	5µM*	u	4	u
SMILES	TDP1 cell noCPT	IL1B secr inh	RORg inh	DT40 TDP1 CPT	LDHA inh	Gal4-VP16 FLuc
COC(=O)C(C)Oc1ccc2c(C)c(-c3ccc(OC)c(OC)c3)c(=O)oc2c1 (stereo unspecified)	x	x	x	x	7	x
CCOC(=O)COc1ccc(CC)cc1C(=O)c1ccn2nc(-c3ccccc3)cc2n1	23µM*	x	x	15µM*	-7	x
CC1=C(C(=O)OCc2ccccc2)C(/C=C/c2ccccc2)NC(=S)N1 (stereo unspecified)	29µM*	u	u	16µM*	1	5.6µM*
Cc1nc(-c2ccccc2)cn(O)c1=O	0%	-3	6.3µM*	-9%	3	-72%
COc1ccc(C(=O)/C=C/c2ccc(OC)c(COc3ccc(F)cc3)c2)cc1	u	-93*	u	u	-2	-12%
CCc1c(C)sc(NC(=O)c2ccc(Cl)cc2Cl)c1C#N	x	x	x	x	3	x
O=C(O)c1ccc2c(=O)n3c(nc2c1)/C(=C/c1ccc(C(F)(F)F)cc1)CC3	2%	13	u	-20%	-3	-14%
CCC(C)(C)c1nnc(NC(=O)c2cccc([N+](=O)[O-])c2)s1	-16%	-22	13µM*	-20%	2	u
COc1cc2c(c(OC)c1OC)-c1ccc(NCc3ccccc3)c(=O)cc1C(NC(C)=O)CC2 (stereo unspecified)	0.92µM*	85	x	0.92µM*	0	x
CC(CCc1ccccc1)NC(=O)COC(=O)c1cc(NS(=O)(=O)c2ccc(Cl)c([N+](=O)[O-])c2)ccc1O (stereo unspecified)	u	-98*	u	u	-8	u
CCOc1cc(/C=C2/NC(=O)NC2=O)cc(Br)c1OCC	x	x	x	x	-4	x
O=C1NC(=Nc2ccccc2)SC1Cc1ccccc1 (stereo unspecified)	-27%	-10	-12%	-13%	-2	0%
